Measurements from PubChem BioAssay AID920 (The Scripps Research Institute Molecular Screening Center, 2007).
About 700 (0.35%) of roughly 200,000 compounds were called active. What follows is part of a selection rich in actives, with near analogues and random picks from the rest. A number with no mark means an inactive call.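 How the source made its calls: active means inhibition above a set limit, the mean inhibition across all tested compounds plus 3 SD (cut at about 34% in these data); inactive means the rest.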

Assay: blockers of IFN-gamma driven STAT1 reporter – cell-based, HTS, luciferase reporter, primary screen (AID 920);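 further: 0% = IFN-gamma with DMSO and 100% = IFN-gamma with 300 µM nifuroxazide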
Conditions: NIH 3T3 STAT1-luciferase reporter, luminescence, at 5.5 µM, active compounds read high

SMILES | inhibition
O=C(NCCCO)/C(=C\C=C\c1ccccc1)NC(=O)c1ccccc1Cl | 3.7%
COc1cc2c(C(=O)N3CCN(C)CC3)c(CSc3ccccc3)n(C)c2cc1Br | 10.4%
CC(C)(C)c1ccc(Oc2ccc(N)cc2)cc1 | 64.1% (active)
CS(=O)(=O)N(Cc1ccccc1)c1ccc(C(=O)NN=C2CCCCCC2)cc1 | 6.58%
CCn1c(SCC(=O)Nc2ccc(OC)c(OC)c2)nnc1-c1c[nH]c2ccccc12 | 3.46%
Nc1ccc(OCC(O)C[n+]2ccc(CCS(=O)(=O)[O-])cc2)cc1 (stereo not given) | 0.06%
CCNc1ccc(C(=O)OCC(=O)N2c3ccccc3NC(=O)C2(C)C)cc1[N+](=O)[O-] | 4.43%
C=CCn1c(CCc2ccc(OC(C)C)cc2)n[nH]c1=S | -6.91%
Cc1noc(C)c1CCC(=O)O | 3.78%
CCOC(=O)C1CCN(c2ncnc3c2oc2ccc(Br)cc23)CC1 | -3.28%
Cc1ccc(C(C[N+](=O)[O-])c2c(C)cc3ccccn23)cc1 (stereo not given) | 10.7%
Cc1ccc(NC(=O)CN(C)CC(=O)Nc2cccc(F)c2)cc1[N+](=O)[O-] | 34.4% (active)
CC(=O)N1N=C(c2ccccc2)OC1c1cccnc1 (stereo not given) | -12.4%
Cc1noc(C)c1COc1cccc(C(=O)Nc2cccnc2)c1 | 2.53%
COc1ccc(NC(=S)NCCN2CCC(C)CC2)cc1 | 4.93%
Cn1c(NC(=O)c2ccc3c(c2)OCO3)cc(=O)n(C)c1=O | 0.99%
COc1cc(SC)ccc1C(=O)Nc1cc(C)ccn1 | -2.53%
O=C(CCl)N(Cc1cccc([N+](=O)[O-])c1)c1cccc(Cl)c1 | 60.4% (active)
COc1ccc(-c2cn3ccsc3n2)cc1 | -38.6%
Cc1ccccc1-n1cc(CNC(=O)CC2C(=O)NCCN2C/C=C/c2ccccc2)cn1 (stereo not given) | -1.08%

SMILES | inhibition
CCOc1ccc2c(c1)C(c1ccc(C)cc1)=NNC(c1ccc(C)cc1)=N2 | -36.9%
Cc1nnc(CN(C)Cc2cn[nH]c2-c2ccc(-c3ccccc3)cc2)o1 | -18.1%
O=c1cnnc(Nc2ccccc2F)[nH]1 | -3.73%
O=C(CSCc1ccccc1)N1CCc2ccccc21 | -41.3%
O=C(c1cccc([N+](=O)[O-])c1)N1CCN(C(=O)c2ccco2)CC1 | 1.07%
O=c1c2ccccc2nc2n1C1(CCCCC1)Cc1ccccc1-2 | -5.21%
CCOC(=O)C(C)Sc1nc2ccccc2c(=O)n1CC1CCCCC1 (stereo not given) | 2.46%
COC(=O)C1=CN(Cc2ccc(OC)c(OC)c2)C=C(C(=O)OC)C1c1cccs1 | 59.2% (active)
COc1ccc([C@H]2[C@H](C(C)=O)N3N=Cc4ccccc4C3C23C(=O)OC(C)(C)OC3=O)cc1 (stereo not given in full) | -13.7%
CN(CC(=O)Nc1cccc(F)c1)CC(=O)Nc1cccc([N+](=O)[O-])c1 | 9.08%
COc1cc(C)c(Cl)cc1S(=O)(=O)n1ccnc1 | 7.39%
O=C(c1ccc(S(=O)(=O)c2ccccc2)cc1)N1CCCCCC1 | 14.2%
Cc1ccc(-n2c(SCC(=O)Nc3ncc(Cl)cc3Cl)nc3ccccc32)cc1 | 12.4%
NC(=O)C1CCN(Cc2nc3c(Br)cc(Br)cc3c(=O)[nH]2)CC1 | 3.52%
COc1ccc(-c2noc(-c3cccc(OC)c3OC)n2)cc1OC | -49.2%
CC(=O)c1ccc(N2CCN(CC(=O)Nc3ccccc3N3CCOCC3)CC2)cc1 | 15%
COc1ccc(C(=O)Nc2ccccc2C(=O)N/N=C/c2ccccc2OC)cc1 | 58.5% (active)
CN(C)S(=O)(=O)c1cccc(NC(=S)N/N=C/C(=O)c2ccccc2)c1 | -1.89%
COc1cccc(-c2nn(-c3ccccc3)cc2/C=C(\C#N)C(=O)NCCCn2ccnc2)c1 | -6.77%
Cc1cccc(OCCNC(=S)NC(=O)c2cccnc2)c1 | -6.17%

SMILES | inhibition
Cc1cc(C)nc(Nc2ncn[nH]2)n1 | -2.94%
O=c1oc2ccccc2cc1-c1cn(-c2ccccc2)c(=S)[nH]1 | 76.9% (active)
S=C(Nc1ccc(Br)cc1Cl)N1CCC2(CC1)OCCO2 | -18.2%
CSc1ccc(CN(C)CC(=O)NCc2ccc(F)cc2)cc1 | -7.18%
CC1CC(C)(C)NC(=S)N1CCC(=O)N1CCN(Cc2ccccc2)CC1 (stereo not given) | -1.54%
Cc1ccc2[nH]c(C)c(CCNC(=O)NC3CCCCC3)c2c1 | 8.57%
C(=N\Nc1ccc2ccccc2n1)/c1ccc2c(c1)OCO2 | 68.7% (active)
CS(=O)(=O)N1CCC(C(=O)N2CCN(c3ccccc3)CC2)CC1 | 7.02%
Cc1cccc(N2CCN(c3ccc(NC(=O)/C=C\C(=O)O)cc3)CC2)c1 | 1.29%
O=C(CC(O)(C(F)(F)F)C(F)(F)F)Nc1ccc(Cl)c(Cl)c1 | 48.3% (active)
CCN(C(=O)c1ccc(Br)cc1)c1ccccc1 | 12.3%
Cc1ccc(-c2nc(-c3cccnc3)sc2CC(=O)Nc2ccc(C)c(Cl)c2)cc1 | 13.7%
Cc1cc([N+](=O)[O-])nn1Cc1ccc(F)cc1 | 6.91%
O=c1cc(CSc2ccc(Cl)cc2)nc(N2CCOCC2)[nH]1 | 2.61%
COc1ccc(C2CC(c3cccs3)=NN2c2ccc(F)cc2)cc1OC (stereo not given) | -5.19%
COc1ccc(C2=NN(C(=O)CCC(=O)O)C(c3cccs3)C2)cc1OC (stereo not given) | 3.75%
Cc1ccc(CN(C)CC(=O)Nc2cccc([N+](=O)[O-])c2)o1 | 8.85%
CCOC(=O)N1CCN(C(=O)CSc2nnc(-c3c[nH]c4ccccc34)n2CCOC)CC1 | 37.2% (active)
CN(Cc1cccnc1)C(=O)c1cc(COc2ccc3ncccc3c2)on1 | 34.3% (active)
CC(C)/C=N/NC(=O)c1cc(Br)ccc1O | 11.2%
